Reference: the supplement of paper PMC11732987, “Enantioselective OTUD7B fragment discovery through chemoproteomics screening and high-throughput optimisation” (Communications Chemistry, 2025)

Tests used:
Assay in all cases: log2 ratio of Biotin-Ahx-Ub-VS probe labelling (fragment/DMSO); higher = less target engagement (more negative = stronger competition), active = hit call of the paper (q ≤ 0.05, log2 ratio ≤ -1)
Conditions in all cases: compound concentration: 200 uM; treatment time: 3 h
USP34 = USP34 (UniProt Q70CQ2)
How it was run: (§1)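 The table lists average log2 ratios of fragment over vehicle, from an unpaired t-test on global-median-normalised Spectronaut label-free quantities. Proteins with ≥2 unique peptides were used. Samples were HEK293T lysate (495 µg) treated in triplicate with fragment at 200 µM or vehicle for 3 h, then with Biotin-Ahx-Ub-VS (0.5 µM final) for 1 h, with labelled DUBs NeutrAvidin-enriched and run by diaPASEF LC-MS/MS.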

USP36 = target: T1, USP36 (UniProt Q9P275)
T1 sequence (whole entry): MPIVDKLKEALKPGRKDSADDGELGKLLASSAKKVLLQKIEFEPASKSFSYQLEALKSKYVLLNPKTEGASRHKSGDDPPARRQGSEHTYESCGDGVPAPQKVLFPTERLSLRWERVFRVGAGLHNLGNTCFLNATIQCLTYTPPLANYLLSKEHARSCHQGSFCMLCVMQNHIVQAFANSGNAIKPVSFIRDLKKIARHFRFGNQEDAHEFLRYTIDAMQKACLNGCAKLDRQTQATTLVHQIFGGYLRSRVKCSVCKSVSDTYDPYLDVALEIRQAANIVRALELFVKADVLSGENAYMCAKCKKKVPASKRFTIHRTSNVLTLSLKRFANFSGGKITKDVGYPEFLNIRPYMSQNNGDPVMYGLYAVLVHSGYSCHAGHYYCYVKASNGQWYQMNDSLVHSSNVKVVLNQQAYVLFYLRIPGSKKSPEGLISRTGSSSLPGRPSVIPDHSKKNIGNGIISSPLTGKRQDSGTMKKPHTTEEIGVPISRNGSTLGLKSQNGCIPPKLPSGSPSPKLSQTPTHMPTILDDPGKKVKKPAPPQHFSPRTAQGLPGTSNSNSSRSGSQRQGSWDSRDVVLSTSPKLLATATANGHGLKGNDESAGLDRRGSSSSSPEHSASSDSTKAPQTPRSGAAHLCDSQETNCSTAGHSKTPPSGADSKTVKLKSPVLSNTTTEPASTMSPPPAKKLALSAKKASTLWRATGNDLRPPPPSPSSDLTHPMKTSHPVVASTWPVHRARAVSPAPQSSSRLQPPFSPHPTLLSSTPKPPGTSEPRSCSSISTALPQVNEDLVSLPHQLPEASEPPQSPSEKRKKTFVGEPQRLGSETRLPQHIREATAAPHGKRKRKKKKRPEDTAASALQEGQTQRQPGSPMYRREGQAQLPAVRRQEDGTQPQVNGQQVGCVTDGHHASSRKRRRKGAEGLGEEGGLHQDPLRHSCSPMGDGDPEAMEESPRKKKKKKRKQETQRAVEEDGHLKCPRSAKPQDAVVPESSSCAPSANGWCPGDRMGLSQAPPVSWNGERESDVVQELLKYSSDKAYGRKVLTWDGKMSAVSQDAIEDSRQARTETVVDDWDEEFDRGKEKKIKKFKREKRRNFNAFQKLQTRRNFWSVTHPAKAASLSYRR
How it was run: as §1

USP38 = target: T2, USP38 (UniProt Q8NB14)
T2 sequence (whole entry): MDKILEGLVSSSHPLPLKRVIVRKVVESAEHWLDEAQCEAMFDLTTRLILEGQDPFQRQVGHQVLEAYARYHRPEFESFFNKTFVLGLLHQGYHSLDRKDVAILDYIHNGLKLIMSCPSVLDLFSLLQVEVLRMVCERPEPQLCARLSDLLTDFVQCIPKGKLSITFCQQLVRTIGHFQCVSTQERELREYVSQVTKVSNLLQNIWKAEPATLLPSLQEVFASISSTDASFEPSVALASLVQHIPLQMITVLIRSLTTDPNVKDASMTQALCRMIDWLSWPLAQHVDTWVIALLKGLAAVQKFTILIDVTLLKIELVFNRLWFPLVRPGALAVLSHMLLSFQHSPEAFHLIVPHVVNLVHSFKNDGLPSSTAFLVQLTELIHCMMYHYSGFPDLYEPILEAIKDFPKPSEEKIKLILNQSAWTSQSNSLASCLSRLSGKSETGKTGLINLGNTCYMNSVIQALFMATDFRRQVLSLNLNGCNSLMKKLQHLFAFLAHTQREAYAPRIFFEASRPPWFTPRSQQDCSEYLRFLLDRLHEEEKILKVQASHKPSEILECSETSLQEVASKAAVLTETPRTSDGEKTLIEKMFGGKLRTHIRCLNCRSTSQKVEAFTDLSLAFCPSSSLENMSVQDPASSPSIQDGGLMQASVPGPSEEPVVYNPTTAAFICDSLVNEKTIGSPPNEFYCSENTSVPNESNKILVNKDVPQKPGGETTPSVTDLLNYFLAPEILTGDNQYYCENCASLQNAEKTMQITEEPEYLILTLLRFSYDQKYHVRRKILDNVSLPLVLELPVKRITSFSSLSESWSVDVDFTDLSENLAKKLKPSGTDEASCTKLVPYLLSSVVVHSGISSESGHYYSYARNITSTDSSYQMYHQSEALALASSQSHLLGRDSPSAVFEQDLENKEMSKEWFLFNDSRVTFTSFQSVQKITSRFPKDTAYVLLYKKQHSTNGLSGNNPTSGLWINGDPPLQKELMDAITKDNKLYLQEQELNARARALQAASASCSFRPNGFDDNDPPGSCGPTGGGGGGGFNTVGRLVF
How it was run: as §1

USP39 = target: T3, USP39 (UniProt Q53GS9)
T3 sequence (whole entry): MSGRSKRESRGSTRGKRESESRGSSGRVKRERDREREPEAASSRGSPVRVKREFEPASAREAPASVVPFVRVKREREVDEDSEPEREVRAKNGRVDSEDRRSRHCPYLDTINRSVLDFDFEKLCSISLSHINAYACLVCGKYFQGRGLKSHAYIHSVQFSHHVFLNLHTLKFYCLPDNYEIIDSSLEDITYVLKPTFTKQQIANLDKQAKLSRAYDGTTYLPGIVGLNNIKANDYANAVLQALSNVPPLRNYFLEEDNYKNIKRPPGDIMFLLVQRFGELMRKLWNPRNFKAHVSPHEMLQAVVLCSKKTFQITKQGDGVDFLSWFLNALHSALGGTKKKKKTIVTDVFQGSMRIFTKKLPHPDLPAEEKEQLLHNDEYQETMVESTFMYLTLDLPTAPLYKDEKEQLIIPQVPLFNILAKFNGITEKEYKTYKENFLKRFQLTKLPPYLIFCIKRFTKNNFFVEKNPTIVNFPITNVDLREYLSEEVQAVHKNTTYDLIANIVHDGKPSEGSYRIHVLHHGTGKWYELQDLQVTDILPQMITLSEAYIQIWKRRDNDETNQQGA
How it was run: as §1

USP4 = target: T4, USP4 (UniProt Q13107)
T4 sequence (whole entry): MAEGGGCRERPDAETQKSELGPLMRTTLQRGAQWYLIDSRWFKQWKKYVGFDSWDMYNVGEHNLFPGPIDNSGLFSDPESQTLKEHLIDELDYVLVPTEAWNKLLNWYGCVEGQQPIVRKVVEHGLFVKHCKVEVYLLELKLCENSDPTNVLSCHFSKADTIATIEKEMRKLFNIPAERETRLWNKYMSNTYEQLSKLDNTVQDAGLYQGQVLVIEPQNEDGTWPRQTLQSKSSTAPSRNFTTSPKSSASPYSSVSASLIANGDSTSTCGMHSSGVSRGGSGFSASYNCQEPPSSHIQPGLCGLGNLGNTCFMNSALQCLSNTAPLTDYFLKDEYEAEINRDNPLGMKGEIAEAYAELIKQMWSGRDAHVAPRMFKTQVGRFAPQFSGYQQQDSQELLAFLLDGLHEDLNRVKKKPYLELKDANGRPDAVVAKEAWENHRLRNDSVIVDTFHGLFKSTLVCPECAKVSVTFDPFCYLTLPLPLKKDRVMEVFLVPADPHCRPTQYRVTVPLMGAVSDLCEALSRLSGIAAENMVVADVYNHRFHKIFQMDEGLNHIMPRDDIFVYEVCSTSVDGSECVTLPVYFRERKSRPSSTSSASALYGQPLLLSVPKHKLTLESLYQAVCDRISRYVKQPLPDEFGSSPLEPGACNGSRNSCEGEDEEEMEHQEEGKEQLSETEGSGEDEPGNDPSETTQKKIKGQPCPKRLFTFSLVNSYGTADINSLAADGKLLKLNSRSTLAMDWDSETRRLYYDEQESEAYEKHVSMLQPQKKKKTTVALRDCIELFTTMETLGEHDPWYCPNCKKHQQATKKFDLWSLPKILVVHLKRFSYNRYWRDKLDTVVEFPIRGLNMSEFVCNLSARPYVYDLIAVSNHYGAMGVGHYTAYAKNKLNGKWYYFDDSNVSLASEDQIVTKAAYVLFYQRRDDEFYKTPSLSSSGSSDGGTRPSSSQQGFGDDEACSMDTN
How it was run: as §1

Measured: log2 ratio of Biotin-Ahx-Ub-VS probe labelling

Sequence of USP34 (Q70CQ2 whole entry, the tested form may be a part): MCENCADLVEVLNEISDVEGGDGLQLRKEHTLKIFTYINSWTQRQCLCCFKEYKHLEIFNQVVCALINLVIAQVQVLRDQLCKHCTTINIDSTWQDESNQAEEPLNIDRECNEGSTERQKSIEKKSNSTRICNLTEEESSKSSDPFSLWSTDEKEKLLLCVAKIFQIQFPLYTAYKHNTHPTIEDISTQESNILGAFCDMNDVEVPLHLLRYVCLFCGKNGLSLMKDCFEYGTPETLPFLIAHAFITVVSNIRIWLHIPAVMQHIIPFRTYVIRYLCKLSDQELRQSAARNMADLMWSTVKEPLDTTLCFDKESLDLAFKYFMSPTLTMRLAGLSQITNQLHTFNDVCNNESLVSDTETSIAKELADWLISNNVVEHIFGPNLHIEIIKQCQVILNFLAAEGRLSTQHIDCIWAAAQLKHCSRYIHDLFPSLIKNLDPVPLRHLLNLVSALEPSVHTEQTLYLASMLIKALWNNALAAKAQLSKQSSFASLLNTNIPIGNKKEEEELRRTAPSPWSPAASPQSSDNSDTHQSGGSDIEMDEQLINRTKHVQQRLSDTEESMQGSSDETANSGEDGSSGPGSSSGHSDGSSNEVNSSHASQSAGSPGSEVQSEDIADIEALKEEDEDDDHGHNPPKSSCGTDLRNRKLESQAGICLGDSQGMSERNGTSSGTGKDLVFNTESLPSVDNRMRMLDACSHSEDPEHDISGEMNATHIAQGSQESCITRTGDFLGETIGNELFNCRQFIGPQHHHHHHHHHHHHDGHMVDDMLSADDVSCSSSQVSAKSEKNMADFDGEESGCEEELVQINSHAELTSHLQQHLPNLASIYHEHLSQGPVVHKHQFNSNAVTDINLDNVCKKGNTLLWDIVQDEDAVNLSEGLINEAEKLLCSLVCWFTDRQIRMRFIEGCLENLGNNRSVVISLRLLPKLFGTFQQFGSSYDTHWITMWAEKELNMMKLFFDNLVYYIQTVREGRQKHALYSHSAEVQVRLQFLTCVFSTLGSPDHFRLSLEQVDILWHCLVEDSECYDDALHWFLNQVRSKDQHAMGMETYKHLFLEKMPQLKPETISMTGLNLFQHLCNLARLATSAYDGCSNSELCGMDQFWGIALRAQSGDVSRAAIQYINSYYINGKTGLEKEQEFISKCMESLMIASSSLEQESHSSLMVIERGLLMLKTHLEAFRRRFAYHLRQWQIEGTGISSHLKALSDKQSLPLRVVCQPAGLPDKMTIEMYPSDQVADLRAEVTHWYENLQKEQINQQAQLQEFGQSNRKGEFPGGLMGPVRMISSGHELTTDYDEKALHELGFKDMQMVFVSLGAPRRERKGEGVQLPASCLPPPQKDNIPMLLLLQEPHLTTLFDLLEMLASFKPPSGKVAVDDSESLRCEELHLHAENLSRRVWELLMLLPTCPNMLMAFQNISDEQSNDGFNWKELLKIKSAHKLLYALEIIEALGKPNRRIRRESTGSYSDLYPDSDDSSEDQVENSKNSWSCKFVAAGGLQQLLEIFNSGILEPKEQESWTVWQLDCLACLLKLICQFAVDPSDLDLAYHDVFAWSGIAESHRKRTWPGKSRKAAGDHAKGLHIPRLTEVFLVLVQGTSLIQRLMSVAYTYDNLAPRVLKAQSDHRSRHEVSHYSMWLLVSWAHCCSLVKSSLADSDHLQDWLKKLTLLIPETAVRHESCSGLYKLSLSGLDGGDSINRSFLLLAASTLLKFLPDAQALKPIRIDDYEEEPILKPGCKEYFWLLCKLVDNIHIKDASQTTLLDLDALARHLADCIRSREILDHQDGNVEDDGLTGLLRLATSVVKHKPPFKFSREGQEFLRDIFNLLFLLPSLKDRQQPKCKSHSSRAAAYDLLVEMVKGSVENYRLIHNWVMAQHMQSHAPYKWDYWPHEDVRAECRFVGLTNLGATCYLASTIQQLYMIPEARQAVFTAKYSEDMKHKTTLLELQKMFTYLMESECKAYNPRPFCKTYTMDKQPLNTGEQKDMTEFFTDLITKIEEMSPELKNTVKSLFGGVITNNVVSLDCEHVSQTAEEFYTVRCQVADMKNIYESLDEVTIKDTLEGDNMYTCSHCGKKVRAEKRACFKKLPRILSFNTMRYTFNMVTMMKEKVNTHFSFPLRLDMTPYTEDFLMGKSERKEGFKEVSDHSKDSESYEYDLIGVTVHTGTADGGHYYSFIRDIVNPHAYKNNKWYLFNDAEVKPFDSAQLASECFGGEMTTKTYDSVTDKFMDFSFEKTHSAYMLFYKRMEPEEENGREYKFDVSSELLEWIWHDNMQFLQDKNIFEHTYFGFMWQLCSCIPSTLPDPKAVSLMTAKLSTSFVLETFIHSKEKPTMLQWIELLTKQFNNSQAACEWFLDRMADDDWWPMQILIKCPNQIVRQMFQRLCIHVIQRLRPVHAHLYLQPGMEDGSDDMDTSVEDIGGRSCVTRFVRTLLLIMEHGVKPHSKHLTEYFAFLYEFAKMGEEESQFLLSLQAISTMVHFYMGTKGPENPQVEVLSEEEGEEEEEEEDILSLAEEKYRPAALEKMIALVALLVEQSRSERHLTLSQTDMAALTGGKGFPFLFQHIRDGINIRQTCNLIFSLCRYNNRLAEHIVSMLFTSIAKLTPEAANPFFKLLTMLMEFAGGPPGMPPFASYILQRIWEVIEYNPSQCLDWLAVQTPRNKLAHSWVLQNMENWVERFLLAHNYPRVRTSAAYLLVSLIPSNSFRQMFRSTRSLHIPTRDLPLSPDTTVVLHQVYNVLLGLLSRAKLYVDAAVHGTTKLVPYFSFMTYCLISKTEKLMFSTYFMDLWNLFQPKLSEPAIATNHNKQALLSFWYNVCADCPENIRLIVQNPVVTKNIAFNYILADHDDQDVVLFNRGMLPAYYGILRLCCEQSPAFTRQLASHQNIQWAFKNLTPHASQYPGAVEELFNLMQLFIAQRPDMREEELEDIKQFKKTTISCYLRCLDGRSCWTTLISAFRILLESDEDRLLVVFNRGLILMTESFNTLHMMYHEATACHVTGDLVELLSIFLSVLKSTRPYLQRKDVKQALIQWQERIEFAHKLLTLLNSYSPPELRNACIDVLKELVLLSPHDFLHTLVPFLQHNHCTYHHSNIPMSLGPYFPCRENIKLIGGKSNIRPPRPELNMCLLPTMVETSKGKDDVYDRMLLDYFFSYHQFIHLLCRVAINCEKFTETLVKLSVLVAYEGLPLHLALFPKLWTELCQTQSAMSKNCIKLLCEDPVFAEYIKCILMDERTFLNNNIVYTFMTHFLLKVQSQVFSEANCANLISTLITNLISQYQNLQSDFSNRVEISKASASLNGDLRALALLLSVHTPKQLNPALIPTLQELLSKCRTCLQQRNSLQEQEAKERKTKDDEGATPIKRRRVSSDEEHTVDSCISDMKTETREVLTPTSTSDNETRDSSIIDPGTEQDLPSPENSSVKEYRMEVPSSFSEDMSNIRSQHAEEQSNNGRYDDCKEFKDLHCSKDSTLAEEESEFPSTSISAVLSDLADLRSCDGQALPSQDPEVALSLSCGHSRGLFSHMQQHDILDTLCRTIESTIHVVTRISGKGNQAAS

Cc1ncsc1CCNC(=O)CCl
inactive: USP34 0.121 | USP36 -0.151 | USP38 0.14 | USP39 -0.101 | USP4 0.244
